Common to all, as to design: scale not given: direction of the effect not stated beside the values
Assay [1] addresses Protein translocase subunit SecA (Escherichia coli (strain K12)) (UniProt P10408). In words: Assay to Identify E. coli SecA ATPase Inhibitors. Format: functional. Particulars: 30 µM.
The target of assay [2] is T1, Ubiquitin-activating enzyme e1, putative (Leishmania donovani (strain BPK282A1)) (UniProt E9BSI1).
T1 sequence (whole entry): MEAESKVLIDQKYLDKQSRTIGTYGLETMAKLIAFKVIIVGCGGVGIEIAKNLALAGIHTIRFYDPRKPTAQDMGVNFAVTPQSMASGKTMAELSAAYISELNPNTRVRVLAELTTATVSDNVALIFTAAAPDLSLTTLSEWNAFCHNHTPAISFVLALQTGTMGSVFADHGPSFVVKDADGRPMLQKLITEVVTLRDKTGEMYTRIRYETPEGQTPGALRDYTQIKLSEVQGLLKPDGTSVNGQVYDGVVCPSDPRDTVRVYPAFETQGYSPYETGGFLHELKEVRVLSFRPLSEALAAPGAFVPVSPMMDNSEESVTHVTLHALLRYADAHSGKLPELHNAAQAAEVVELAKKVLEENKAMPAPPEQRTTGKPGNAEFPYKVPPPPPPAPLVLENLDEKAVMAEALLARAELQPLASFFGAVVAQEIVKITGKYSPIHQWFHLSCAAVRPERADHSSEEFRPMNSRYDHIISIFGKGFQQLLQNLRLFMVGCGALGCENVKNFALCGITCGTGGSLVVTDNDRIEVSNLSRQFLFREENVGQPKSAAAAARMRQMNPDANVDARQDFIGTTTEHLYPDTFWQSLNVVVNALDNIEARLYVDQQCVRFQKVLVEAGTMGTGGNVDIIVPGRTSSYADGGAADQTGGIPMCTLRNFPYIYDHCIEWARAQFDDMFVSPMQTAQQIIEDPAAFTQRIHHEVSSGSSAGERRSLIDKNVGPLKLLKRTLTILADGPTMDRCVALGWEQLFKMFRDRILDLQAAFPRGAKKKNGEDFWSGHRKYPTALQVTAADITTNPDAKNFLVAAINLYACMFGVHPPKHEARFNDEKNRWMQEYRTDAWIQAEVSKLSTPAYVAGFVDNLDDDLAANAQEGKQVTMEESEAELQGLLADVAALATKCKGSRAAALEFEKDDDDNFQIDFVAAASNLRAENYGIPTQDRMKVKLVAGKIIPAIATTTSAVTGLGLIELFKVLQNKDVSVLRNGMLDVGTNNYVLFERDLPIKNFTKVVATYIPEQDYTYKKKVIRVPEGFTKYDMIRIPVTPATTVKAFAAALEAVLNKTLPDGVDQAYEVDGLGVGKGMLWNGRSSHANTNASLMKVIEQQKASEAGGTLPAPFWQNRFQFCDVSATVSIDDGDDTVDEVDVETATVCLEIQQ
In words: Leishmania donovani Ubiquitin Activating Enzyme (LdE1). Type of assay: functional. To be noted: 30 µM.

In assay [3] the target is AMP-activated protein kinase, AMPK (Homo sapiens) (UniProt P54646+O43741+P54619+Q9UGJ0+Q9Y478+Q13131+Q9UGI9). In words: AMP-dependent Kinase enzyme assay. An in vitro enzyme assay that detects ADP turnover that is directly proportional to AMPK activity. This uses naive AMPK that is activated during the assay with MK-8722. Format: functional. To be noted: 30 µM.
In assay [4] the target is Sialic acid-binding Ig-like lectin 9 (Homo sapiens) (UniProt Q9Y336). In words: Hs-Siglec9 ALPHAscreen SOP 20170721. To be noted: 10 µM. (In general: In Alpha technology, singlet oxygen from a donor bead excites a nearby acceptor bead.)
Sequence of Sialic acid-binding Ig-like lectin 9 (Homo sapiens) (Q9Y336 whole entry): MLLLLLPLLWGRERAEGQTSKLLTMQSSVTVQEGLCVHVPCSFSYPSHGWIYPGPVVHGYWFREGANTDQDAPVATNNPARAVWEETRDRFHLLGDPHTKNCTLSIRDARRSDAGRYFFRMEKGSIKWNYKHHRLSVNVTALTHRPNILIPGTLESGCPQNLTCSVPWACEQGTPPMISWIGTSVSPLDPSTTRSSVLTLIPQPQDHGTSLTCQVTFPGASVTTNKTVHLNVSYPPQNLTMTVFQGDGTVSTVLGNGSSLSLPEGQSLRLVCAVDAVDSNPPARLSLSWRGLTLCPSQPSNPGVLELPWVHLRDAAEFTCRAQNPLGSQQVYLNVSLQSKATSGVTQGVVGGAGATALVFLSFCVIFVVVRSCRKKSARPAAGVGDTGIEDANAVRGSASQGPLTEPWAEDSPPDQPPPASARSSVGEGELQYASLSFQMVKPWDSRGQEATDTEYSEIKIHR
In the next assay the test system is Trypanosoma cruzi. In words: Trypanosoma cruzi phosphomannomutase and mannose-1-phosphate guanylyltransferase assay. Format: functional. Particulars: 10 µM.
For assay [5], the target named is T2, Arginase-2, mitochondrial (Homo sapiens) (UniProt P78540).
T2 sequence (whole entry): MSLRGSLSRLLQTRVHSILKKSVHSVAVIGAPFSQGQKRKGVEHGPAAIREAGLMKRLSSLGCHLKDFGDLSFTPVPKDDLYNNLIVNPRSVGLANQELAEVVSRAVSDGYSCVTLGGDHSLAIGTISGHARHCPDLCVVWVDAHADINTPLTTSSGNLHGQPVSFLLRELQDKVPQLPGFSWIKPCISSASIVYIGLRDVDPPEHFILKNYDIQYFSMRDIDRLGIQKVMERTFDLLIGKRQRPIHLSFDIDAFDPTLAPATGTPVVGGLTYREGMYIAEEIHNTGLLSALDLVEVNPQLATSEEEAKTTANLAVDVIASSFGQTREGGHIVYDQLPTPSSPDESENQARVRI
In words: in vitro enzyme assay to detect the production of urea directly proportional to the activity of Arginase II. Note: in the data most compounds retested in dose-response had high values. Format: functional. To be noted: 33.3 µM.

For assay [6], the target named is T3, Proteasome subunit beta (Trypanosoma cruzi) (UniProt O96673).
T3 sequence (whole entry): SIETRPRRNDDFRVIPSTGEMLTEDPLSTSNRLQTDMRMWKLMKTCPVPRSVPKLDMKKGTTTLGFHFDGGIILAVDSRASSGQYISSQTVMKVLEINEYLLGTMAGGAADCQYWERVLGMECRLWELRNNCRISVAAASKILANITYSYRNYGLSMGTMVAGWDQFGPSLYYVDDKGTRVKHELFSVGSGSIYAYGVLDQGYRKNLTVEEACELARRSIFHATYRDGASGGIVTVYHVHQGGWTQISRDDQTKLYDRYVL
In words: Trypanosoma cruzi proteasome chymotrypsin-like activity (TcProtChymo) assay. Note: in the data most compounds retested in dose-response had high values. Type of assay: functional. To be noted: 9.37 µM.

Another assay is filed under the species Homo sapiens. In words: To identify inhibition of the IFN signalling (Jak-Stat) pathway via expression of an eGFP reporter gene under the control of an IFN-stimulated response element (ISRE) containing MxA promoter. Format: functional. Particulars: 30 µM. In general terms: A reporter such as luciferase makes a cellular process visible.
The target of assay [7] is T4, Tyrosyl-tRNA synthetase, putative (Trypanosoma cruzi (strain CL Brener)) (UniProt Q4DSP6).
T4 sequence (whole entry): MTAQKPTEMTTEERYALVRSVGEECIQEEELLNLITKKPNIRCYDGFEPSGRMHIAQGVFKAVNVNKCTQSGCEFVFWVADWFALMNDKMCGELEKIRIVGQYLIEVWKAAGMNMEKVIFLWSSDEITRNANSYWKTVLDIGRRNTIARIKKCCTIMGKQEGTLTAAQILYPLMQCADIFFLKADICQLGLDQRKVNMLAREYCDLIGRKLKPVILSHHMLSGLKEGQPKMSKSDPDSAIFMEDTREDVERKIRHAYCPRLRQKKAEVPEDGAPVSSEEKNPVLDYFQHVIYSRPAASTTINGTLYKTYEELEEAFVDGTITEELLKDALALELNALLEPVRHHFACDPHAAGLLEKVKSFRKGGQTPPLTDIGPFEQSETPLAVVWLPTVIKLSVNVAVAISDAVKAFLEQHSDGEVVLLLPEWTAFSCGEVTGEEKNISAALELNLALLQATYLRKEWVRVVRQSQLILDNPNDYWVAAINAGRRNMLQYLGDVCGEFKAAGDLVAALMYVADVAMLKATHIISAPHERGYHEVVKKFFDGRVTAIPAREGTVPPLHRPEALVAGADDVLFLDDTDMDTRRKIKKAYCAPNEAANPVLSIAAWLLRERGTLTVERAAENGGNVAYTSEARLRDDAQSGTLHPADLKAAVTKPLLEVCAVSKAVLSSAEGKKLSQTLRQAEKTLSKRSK
In words: Trypanosoma cruzi tyrosyl tRNA synthetase (TcYRS) _High Tyrosine SOP. Note: in the data most compounds retested in dose-response had high values. Format: functional. Particulars: 30 µM.

Assay [8] concerns the target T4, Tyrosyl-tRNA synthetase, putative (Trypanosoma cruzi (strain CL Brener)). In words: Trypanosoma cruzi tyrosyl tRNA synthetase (TcYRS) SOP. Type of assay: functional. Particulars: 30 µM.
The target in assay [9] is Chromo domain-containing protein 1 (Saccharomyces cerevisiae (strain ATCC 204508 / S288c) (Baker's yeast)) (UniProt P32657). In words: ScCHD-1 Enzyme Inhibition Assay. Note: in the data most compounds retested in dose-response had high values. Format: functional. To be noted: 30 µM.
Sequence of Chromo domain-containing protein 1 (Saccharomyces cerevisiae (strain ATCC 204508 / S288c) (Baker's yeast)) (P32657 whole entry, the tested form may be a part): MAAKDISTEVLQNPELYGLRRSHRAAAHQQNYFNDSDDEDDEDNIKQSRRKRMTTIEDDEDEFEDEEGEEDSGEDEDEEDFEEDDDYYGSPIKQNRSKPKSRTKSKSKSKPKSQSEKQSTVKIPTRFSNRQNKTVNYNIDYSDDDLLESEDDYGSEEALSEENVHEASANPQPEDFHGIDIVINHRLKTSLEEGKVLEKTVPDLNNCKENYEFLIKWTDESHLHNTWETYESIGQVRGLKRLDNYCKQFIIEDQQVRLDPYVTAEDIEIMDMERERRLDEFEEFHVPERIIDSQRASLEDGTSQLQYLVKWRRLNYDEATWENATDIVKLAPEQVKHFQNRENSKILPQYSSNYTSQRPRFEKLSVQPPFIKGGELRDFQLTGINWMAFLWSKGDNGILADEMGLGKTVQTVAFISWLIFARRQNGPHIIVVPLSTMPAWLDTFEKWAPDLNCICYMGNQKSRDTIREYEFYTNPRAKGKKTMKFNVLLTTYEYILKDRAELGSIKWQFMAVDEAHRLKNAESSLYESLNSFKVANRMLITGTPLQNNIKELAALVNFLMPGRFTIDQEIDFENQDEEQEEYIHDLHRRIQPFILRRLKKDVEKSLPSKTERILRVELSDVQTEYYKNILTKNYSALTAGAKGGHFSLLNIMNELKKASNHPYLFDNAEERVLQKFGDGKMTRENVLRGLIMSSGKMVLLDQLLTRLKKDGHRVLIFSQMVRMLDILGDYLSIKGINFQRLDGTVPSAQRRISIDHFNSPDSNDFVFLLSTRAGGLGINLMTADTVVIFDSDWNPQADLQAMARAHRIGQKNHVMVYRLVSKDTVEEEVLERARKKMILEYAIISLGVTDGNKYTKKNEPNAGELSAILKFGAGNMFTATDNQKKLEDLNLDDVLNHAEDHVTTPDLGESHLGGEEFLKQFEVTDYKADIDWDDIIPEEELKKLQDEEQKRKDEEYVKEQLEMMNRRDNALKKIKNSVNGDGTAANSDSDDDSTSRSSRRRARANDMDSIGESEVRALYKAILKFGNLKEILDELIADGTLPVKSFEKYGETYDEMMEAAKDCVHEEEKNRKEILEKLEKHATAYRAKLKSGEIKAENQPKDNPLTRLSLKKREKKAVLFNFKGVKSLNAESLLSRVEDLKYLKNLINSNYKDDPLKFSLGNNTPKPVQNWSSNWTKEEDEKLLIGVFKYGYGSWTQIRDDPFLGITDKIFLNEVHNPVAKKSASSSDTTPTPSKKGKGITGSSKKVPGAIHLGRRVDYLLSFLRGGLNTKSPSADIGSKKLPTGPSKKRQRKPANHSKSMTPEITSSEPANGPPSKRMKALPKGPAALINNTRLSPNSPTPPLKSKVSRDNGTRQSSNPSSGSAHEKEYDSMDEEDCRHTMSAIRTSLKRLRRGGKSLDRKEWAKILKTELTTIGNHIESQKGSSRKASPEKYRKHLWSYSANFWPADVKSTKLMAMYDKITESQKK

Here are results for 10 molecules from ChEMBL document CHEMBL3988442, “University of Dundee, Small-Polar-MMV Screening Library” (2021).

For some assays here: Entries with a potency or affinity are not part of this list.

Sequence of Protein translocase subunit SecA (Escherichia coli (strain K12)) (P10408 whole entry): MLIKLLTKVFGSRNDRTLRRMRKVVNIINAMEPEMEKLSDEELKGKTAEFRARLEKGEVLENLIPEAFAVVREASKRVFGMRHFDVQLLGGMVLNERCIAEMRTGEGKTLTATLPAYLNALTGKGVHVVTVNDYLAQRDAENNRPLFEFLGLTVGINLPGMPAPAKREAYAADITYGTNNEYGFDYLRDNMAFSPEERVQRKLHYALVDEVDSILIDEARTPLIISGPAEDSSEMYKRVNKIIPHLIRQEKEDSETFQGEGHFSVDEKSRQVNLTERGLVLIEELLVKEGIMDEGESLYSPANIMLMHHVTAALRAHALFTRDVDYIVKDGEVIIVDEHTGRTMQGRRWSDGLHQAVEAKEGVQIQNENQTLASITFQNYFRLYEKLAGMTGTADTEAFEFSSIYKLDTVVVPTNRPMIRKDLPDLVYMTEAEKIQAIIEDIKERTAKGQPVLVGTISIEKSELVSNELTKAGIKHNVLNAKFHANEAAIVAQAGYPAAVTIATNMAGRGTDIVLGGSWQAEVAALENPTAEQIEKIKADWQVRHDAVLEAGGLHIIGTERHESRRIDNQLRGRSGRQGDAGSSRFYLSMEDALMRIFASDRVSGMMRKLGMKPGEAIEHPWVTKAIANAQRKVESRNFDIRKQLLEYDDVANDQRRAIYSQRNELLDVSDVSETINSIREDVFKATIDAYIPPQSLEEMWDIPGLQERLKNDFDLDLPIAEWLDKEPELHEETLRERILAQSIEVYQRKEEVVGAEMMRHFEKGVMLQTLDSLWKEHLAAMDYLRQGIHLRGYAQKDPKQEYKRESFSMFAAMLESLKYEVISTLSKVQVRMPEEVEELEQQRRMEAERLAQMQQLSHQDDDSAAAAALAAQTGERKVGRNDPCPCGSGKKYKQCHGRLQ

Consider `O=C([C@H]1CN(CCc2ccccc2)C[C@H]2OCC[C@@H]12)N1CCCO1`, for which the Percent Effect in assay [1] is -5.74%; in [2] it was 18.7%; in [3], -7.7%; in assay [4], -0.861%; with Trypanosoma cruzi it was 6.37%; in assay [5], -46.1%. Besides, the Percent Effect in assay [6] was 11.6%; in the assay filed under Homo sapiens, 4.24%; in assay [7], 2.08%; in assay [8], 15%; in assay [9], -7.28%.

Regarding `Cc1cc(NC(=O)CN2CCn3c(nnc3C3CC3)C2)n(C)n1`, the Percent Effect in [1] is -3.7%; in assay [2] it was -5.26%; in [3], 11.5%; in [4] it was -1.43%; in the assay with Trypanosoma cruzi it was -4.7%; in assay [5], 0%. For the same molecule, the Percent Effect is 4.84% in assay [6]; 21.3% in the assay listed under Homo sapiens; -0.49% in assay [7]; 0% in assay [8]; 3.45% in assay [9].

For `Cn1cc(C(=O)N2C[C@@H]3COC[C@]3(COCc3cccnc3)C2)cn1`, the Percent Effect in assay [1] is 0.921%; in assay [2] it was 13%; in [3] it was 7.58%; in [4], 1.08%; in the assay on Trypanosoma cruzi, -4.83%; in [5] it was 11%. The Percent Effect in assay [6] is 17.4%; in the assay filed under Homo sapiens, 3.89%; in assay [7], 0%; in assay [8], 8.97%; in assay [9], -5.24%.

As to `Cc1cc(C)n(C2CN(CC(O)c3ccc4c(c3)OCO4)C2)n1` (stereo not given), the Percent Effect in assay [1] is -2.6%; in [2], -13%; in assay [3], 0.139%; in [4], 7.69%; in the assay with Trypanosoma cruzi it was 3.37%; in [5], -2.85%. Besides, the Percent Effect is 4.56% in assay [6]; 26.7% in the assay filed under Homo sapiens; 15.5% in assay [7]; 12.2% in [8]; -2.01% in [9].

For `COc1ccc(C2=CCN(C(=O)C3CC(=O)N(C4CC4)C3)CC2)cc1` (stereo not given), the Percent Effect is -3.27% in assay [1]; -5.26% in assay [2]; 2.62% in assay [3]; -10.1% in assay [4]; -2.15% with Trypanosoma cruzi; 2.16% in [5]. Besides, the Percent Effect in assay [6] is 1.61%; in the assay listed under Homo sapiens, 19.9%; in [7], 2.46%; in assay [8], -6.17%; in assay [9], -1.27%.

Consider `Cc1cc(C(=O)NCC2COCc3c(C)nnn3C2)no1` (stereo not given), for which the Percent Effect was -6.44% in assay [1]; 2.6% in [2]; -3% in assay [3]; 3.99% in [4]; -0.295% in the assay with Trypanosoma cruzi; -9.65% in assay [5]. Besides, the Percent Effect in assay [6] is 7.65%; in the assay listed under Homo sapiens, -19%; in assay [7] it was 2.15%; in [8], 11.1%; in [9] it was -0.439%.

For `CN1CCN(Cc2cnc3n2CCN(Cc2cccs2)C3)CC1`, the Percent Effect is -1.16% in [1]; 21.6% in assay [2]; -2.7% in assay [3]; -1.5% in assay [4]; 3.62% in the assay on Trypanosoma cruzi; 2.87% in assay [5]. In addition, the Percent Effect was 19.7% in assay [6]; -1.05% in the assay listed under Homo sapiens; 4.32% in assay [7]; 20.5% in [8]; -0.68% in [9].

As for `CC(C)(C)OC(=O)N1CCN(C(=O)c2sccc2C2CC2)CC1`, the Percent Effect in [1] was -1.99%; in assay [2] it was 8.86%; in [3], 5.24%; in [4], 1.31%; in the assay with Trypanosoma cruzi, -2.56%; in assay [5] it was 9.25%. Also, the Percent Effect in assay [6] is 6.17%; in the assay filed under Homo sapiens, -13.8%; in assay [7], 3.12%; in [8], 5.06%; in [9], -5.68%.

Regarding `Nc1nc(CN2CCOC(Cn3cncn3)C2)nc2ccccc12` (stereo not given), the Percent Effect in assay [1] is -2.89%; in assay [2], 0%; in assay [3], 2.62%; in assay [4], -2.89%; in the assay on Trypanosoma cruzi it was -1.02%; in assay [5], 0.924%. The Percent Effect in [6] was -7.18%; in the assay filed under Homo sapiens, 0.0129%; in assay [7], 1.98%; in assay [8] it was 3.66%; in [9], 6.29%.

Regarding `Cc1ccc2c(n1)N(CCn1cccn1)CCN(C(=O)CC1CC1)C2`, the Percent Effect in [1] is -3.68%; in assay [2], 5.41%; in [3] it was -9.57%; in assay [4] it was 3.09%; in the assay on Trypanosoma cruzi, -4.4%; in assay [5], 1.74%. For the same molecule, the Percent Effect in assay [6] is 10.6%; in the assay listed under Homo sapiens, 10.3%; in [7] it was -5.38%; in assay [8] it was 11.1%; in assay [9], -7.62%.
